The text below walks through data of PubChem BioAssay.

Values joined by “and” are separate entries in the source; they are usually repeats but may differ in a detail not shown here. Identical values can stand only once. Active and inactive are the calls of the source. No stated cut-off is given here; in the data, active means inhibition above about 80%; inactive means the rest.

Broadly, the inhibition is the relative decrease from the control value, in per cent.
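Further: cells exposed for 96 hours before readout.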

One test is described as follows: growth inhibition, single agents and combos, ICB984, cell-based, cisplatin or BGB combos, synergistic combos for chromothripsis tumors (AID 1671451).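 Further: 0% = vehicle DMSO and 100% = killing by high DMSO.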 Particulars: ICB984 medulloblastoma cells, drug combinations, cisplatin combo, at 5 µM, stronger effect = higher value.
As for `CCn1cc(C(=O)O)c(=O)c2cc(F)c(N3CCNCC3)nc21`, the inhibition was -14.7% and -13.9%.
On the same count and under the same terms, to `O=C(O)CCCCCCCC(=O)O` belongs -29.2%; to `O=NN(CCCl)C(=O)NCCCl`, -35.2%.
Still for that read-out and setting: then `Cc1oncc1C(=O)Nc1ccc(C(F)(F)F)cc1`, with -28.5%.

Still in this test, the particulars now being: ICB984 medulloblastoma cells, drug combinations, measured here: 5 uM single agent, at 5 µM, stronger effect = higher value.
Take `CCn1cc(C(=O)O)c(=O)c2cc(F)c(N3CCNCC3)nc21`: the inhibition was -13.9% and -18.7%.
Still for that read-out and setting: then `O=C(O)CCCCCCCC(=O)O`, with -20.6%.
On the same count and under the same terms, then `O=NN(CCCl)C(=O)NCCCl`, with -15.7%.
Turning to `Cc1oncc1C(=O)Nc1ccc(C(F)(F)F)cc1`, the inhibition was found to be 9.62%.

A short description of another test: growth inhibition, single agents and combos, LFS_MB_1R, cell-based, cisplatin or BGB combos, synergistic combos for chromothripsis tumors (AID 1671452). Particulars: LFS_MB_1R medulloblastoma cells, at 0.5 µM, stronger effect = higher value.
Turning to `CCn1cc(C(=O)O)c(=O)c2cc(F)c(N3CCNCC3)nc21`, the inhibition was -40% (inactive) and 2.92% (inactive).
Same read-out and setting: to `O=C(O)CCCCCCCC(=O)O` belongs -28.5% (inactive); to `O=NN(CCCl)C(=O)NCCCl`, -12.2% (inactive).
Still for that read-out and setting: then `Cc1oncc1C(=O)Nc1ccc(C(F)(F)F)cc1`, with -18.1% (inactive).

Still in this test, the particulars now being: LFS_MB_1R medulloblastoma cells, measured here: combination with BGB IC40, at 0.05 µM, stronger effect = higher value.
Regarding `CCn1cc(C(=O)O)c(=O)c2cc(F)c(N3CCNCC3)nc21`, the inhibition is -27.4% and 5.91%.
Same read-out and setting: then `O=C(O)CCCCCCCC(=O)O`, with -23.1%; and `O=NN(CCCl)C(=O)NCCCl`, with -13.6%.
Turning to `Cc1oncc1C(=O)Nc1ccc(C(F)(F)F)cc1`, the inhibition was -48.9%.

Staying with this test, now noted: LFS_MB_1R medulloblastoma cells, measured here: combination with cisplatin, at 0.5 µM, stronger effect = higher value.
As to `CCn1cc(C(=O)O)c(=O)c2cc(F)c(N3CCNCC3)nc21`, the inhibition was -80.9% and -14.1%.
Regarding `O=C(O)CCCCCCCC(=O)O`, the inhibition is -37.2%.
For the compound `O=NN(CCCl)C(=O)NCCCl`, the inhibition is 10.3%.
On the same count and under the same terms, then `Cc1oncc1C(=O)Nc1ccc(C(F)(F)F)cc1`, with -43.1%.

Still in this test, the particulars now being: LFS_MB_1R medulloblastoma cells, measured here: combination with cisplatin, at 5 µM, stronger effect = higher value.
For the compound `CCn1cc(C(=O)O)c(=O)c2cc(F)c(N3CCNCC3)nc21`, the inhibition was -47.5% and -13.9%.
Same read-out and setting: to `O=C(O)CCCCCCCC(=O)O` belongs -71.3%.
Turning to `O=NN(CCCl)C(=O)NCCCl`, the inhibition was -12%.
On to `Cc1oncc1C(=O)Nc1ccc(C(F)(F)F)cc1`, for which the inhibition was -31%.

The nature of another test: growth inhibition, single agents and combos, HTB85, cell-based, BGB or cisplatin IC20 combos, synergistic combos for chromothripsis tumors (AID 1671453).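 Further: 0% = vehicle DMSO and 100% = high DMSO killing control.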 To be noted: HTB85 osteosarcoma cells, drug combinations, at 0.5 µM, stronger effect = higher value.
Take `CCn1cc(C(=O)O)c(=O)c2cc(F)c(N3CCNCC3)nc21`: the inhibition is -12.7% (inactive) and -3.77% (inactive).
Same read-out and setting: then `O=C(O)CCCCCCCC(=O)O`, with -17.1% (inactive).
As to `O=NN(CCCl)C(=O)NCCCl`, the inhibition is -10.6% (inactive).
Same read-out and setting: to `Cc1oncc1C(=O)Nc1ccc(C(F)(F)F)cc1` belongs -9.93% (inactive).

Staying with this test, now noted: HTB85 osteosarcoma cells, drug combinations, measured here: with BGB IC20, at 0.5 µM, stronger effect = higher value.
As for `CCn1cc(C(=O)O)c(=O)c2cc(F)c(N3CCNCC3)nc21`, the inhibition was 1.15% and -26.8%.
Still for that read-out and setting: then `O=C(O)CCCCCCCC(=O)O`, with -39.9%; and `O=NN(CCCl)C(=O)NCCCl`, with -23%.
Consider `Cc1oncc1C(=O)Nc1ccc(C(F)(F)F)cc1`, for which the inhibition is -10.4%.
